Measurements: ChEMBL document CHEMBL4513216, “Probing the Open Global Health Chemical Diversity Library for Multistage-Active Starting Points for Next-Generation Antimalarials” (ACS Infect Dis, 2020)
The whole screen tested about 69,000 compounds, of which about 8,600 (12%) showed an effect of 50% or more. Shown is part of a subset that was picked to be rich in strong results.

The molecules below were run on Plasmodium berghei (assay: Screen against P. berghei liver stage (PbLuc), transformed with Luciferase, at 10uM). Details: tested at 10 uM.
Type: functional, HepG2

Compound | INHIBITION
CC(CNCc1ccc(Br)cc1)Oc1ccccn1 (stereo not given) | 13%
CC(=O)Nc1nc(CN2CCCCC2Cn2cccn2)cs1 (stereo not given) | -15.8%
O=C(Nc1cnccn1)[C@@H]1C[C@H]2OCC[C@H]2N(c2ncc(F)cn2)C1 | 0.923%
CCc1nc(C2CCCN(C(=O)c3cccc(Cl)c3)C2)no1 (stereo not given) | -19.9%
CN(C)C(=O)c1cnc2n1CCN(Cc1ccccc1)C2 | 9.67%
CC(C#N)CSc1ccccc1NCC(=O)NCc1cccs1 (stereo not given) | 58.3%
Cc1nc(N(C)C)cc(C2(C)CCCNC2)n1 (stereo not given) | 8.42%
CC(NC(=O)CCc1cccs1)c1nnc2n1CCCCC2 (stereo not given) | -29.1%
Cc1cccc(CN2C[C@@H]3OCCN(S(=O)(=O)N(C)C)[C@@H]3C2)n1 | 54.1%
O=c1n(CCNCc2cccc3ccccc23)nc2ccccn12 | 28.8%
CN(CC(N)=O)C(=O)c1csc(Br)c1 | -5.1%
O=C(NCCn1ccnc1)c1ccn(-c2ccccc2F)n1 | 7.27%
O=C([C@H]1CCCO1)N1CCC2(CC1)CNCc1ccccc12 | 17.2%
Cc1ccsc1CNC(=O)Nc1ccn(CCN2CCOCC2)n1 | 64%
O=C(Nc1nccs1)NC1CCN(CC2CCCC2)CC1 | 21.45%
Cc1nc(CN2CCCc3cc(OC(F)(F)F)ccc32)oc1C | 37.9%
CC(C)COc1cncc(N(C)C2CCN(c3ncccn3)CC2)n1 | 21.2%
c1cncc(OC[C@@H]2CCC[C@@]23CNCCO3)c1 | -2.27%
Cc1ccnc(C2CCN(C(=O)c3cnn(C)c3)C2)n1 (stereo not given) | 48.4%
O=C(c1cc(-n2cnnn2)ccc1Cl)N1CCN(c2ccccc2)CC1 | 10.1%

Compound | INHIBITION
CC(C)NC(=O)C1(CC2CC(c3ccc(F)cc3)=NO2)CCNCC1 (stereo not given) | 65.7%
CC(CNC(=O)c1cc(C2CC2)on1)N1CCc2ccccc21 (stereo not given) | -51.5%
CCc1cnc(N2C[C@H]3CCCC(N(C)Cc4ccccn4)[C@H]3C2)nc1 (stereo not given in full) | 33.1%
N#Cc1cccc(CN2C(=O)c3ccccc3CS2(=O)=O)c1 | -0.85%
CSc1ccc(CN2CCn3nc(CNC(C)=O)cc3C2)cc1 | -89.3%
O=c1c2c[nH]c(N3CCCC3)nc-2cn1CCc1ccc(Cl)cc1 | 15.1%
CN(C)CCCNc1ncnc2cccc(F)c12 | 41.8%
O=C(Cn1ccc2cc(Br)ccc21)NC[C@@H]1CCCN2CCCC[C@H]12 | 58.3%
Cc1ccccc1-n1cc(C2=CCN(CCn3cc[nH]c3=O)CC2)cn1 | 69.4%
O=C(Cc1cccs1)N1Cc2nc(COCC3CC3)oc2C1 | 18.6%
CC(C)c1nnc2ccc(N3CCC(C(=O)Nc4nccs4)CC3)nn12 | 79.8%
CC1(C(=O)NC2CCCC2)CCCN(c2cnccn2)C1 (stereo not given) | -4.51%
CN(C)C(=O)Cn1cc(C(=O)NCCc2ccc(C(F)(F)F)cc2)nn1 | -25.9%
COc1cccc(N2CCN(C(=O)c3noc4c3CCCC4)CC2)c1 | 12.6%
Cc1nc(C)n(CC2CCCN(c3ncnc4c3CCC4)C2)n1 (stereo not given) | 80.8%
COc1ccc(CNCC2CNc3cc(C)nn3C2)cn1 (stereo not given) | -6.185%
CN(C)C[C@H]1OC[C@@H]2CCN(C(=O)NCc3cccc(F)c3)C[C@@H]21 | 61.9%
CCNc1nc2c(s1)C(=O)CN(C(=O)NCCc1ccccc1)C2 | 24.4%
O=C(c1ccncc1F)N1Cc2nc(COCC3CC3)oc2C1 | 55.7%
Cn1cc(CN2C[C@H]3CCN(C(=O)c4cscn4)C[C@H]3C2)cn1 | 43.9%
